The results in this text go back to PubChem BioAssay.

Several values for one entry are separate records, joined by “and”; a condition that tells them apart may be missing. Identical values can stand only once. Activity calls are given as the source filed them. Cut-off read from the data, not from the text of the source, unless noted: active = inhibition above about 80%; inactive = the rest.

Assay [1] can be described thus: chitosan synthesis blockers in C. neoformans – flow cytometry, Cibacron Brilliant Red staining (AID 1347148; call rule not given here;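 note: compound exposure lasted three days at 37 degrees C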). Conditions: Cryptococcus neoformans chitosan, stronger effect = lower value; at 10 µM unless noted. A general note: In flow cytometry, cells or beads pass a laser one at a time.
A short description of assay [2]: growth inhibition, single agents and combos, LFS_MB_1R, cell-based, cisplatin or BGB combos, synergistic combos for chromothripsis tumors (AID 1671452).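 Note: cells exposed for 96 hours before readout.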 Conditions: LFS_MB_1R medulloblastoma cells, stronger effect = higher value.
The nature of assay [3]: growth inhibition, single agents and combos, CRL2098, cell-based, BGB or cisplatin IC20 combos, synergistic combos for chromothripsis tumors (AID 1671454).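 Note: cells exposed for 96 h before readout; 0% = vehicle DMSO and 100% = killing by high DMSO.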 The note with it: CRL2098 osteosarcoma cells, drug combinations, stronger effect = higher value.
The nature of assay [4]: growth inhibition, single agents and combos, HD-MB03, cell-based, BGB or cisplatin IC20 combos, synergistic combos for chromothripsis tumors (AID 1671455; in the data active = inhibition above about 83%;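 note: 0% = vehicle DMSO and 100% = high DMSO as cytotoxic control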). Conditions: HD-MB03 medulloblastoma cells, stronger effect = higher value.
A short description of assay [5]: growth inhibition, single agents and combos, UWB1.289, cell-based, BGB or cisplatin combos, synergistic combos for chromothripsis tumors (AID 1671456).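 Note: cells exposed to compound for four days; 0% = vehicle DMSO and 100% = killing by high DMSO.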 Conditions: UWB1.289 ovarian carcinoma cells, stronger effect = higher value.
A short description of assay [6]: growth inhibition, single agents and combos, LFS_MB_2R, cell-based, cisplatin combos, synergistic combos for chromothripsis tumors (AID 1671457).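 Note: cells exposed to compound for four days before readout.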 Conditions: LFS_MB_2R medulloblastoma cells, stronger effect = higher value.
Assay [7] can be described thus: UWB1.289_BRCA1 ovarian cancer growth, cell-based, BGB or cisplatin combinations (AID 1671459). Conditions: UWB1.289 BRCA1 ovarian carcinoma, drug combinations, stronger effect = higher value.
Assay [8] in a line: drug combination toxicity in non-malignant astrocytes – cell-based, BGB or cisplatin IC20 combos, cytotoxicity control for chromothriptic childhood tumor combination screen (AID 1671460).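 Note: cells exposed to compounds for 96 hours before viability readout; 0% = vehicle and 100% = killing control.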 Conditions: Human astrocytes, viability inhibition, drug combinations, at 0.5 µM, stronger effect = higher value.
Assay [9] is described as follows: galactose survival enhancers in mitochondrial complex I cybrids – cell-based, galactose medium, ATP luminescence, primary screen (AID 1645843;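 active = z-score of at least 1.8 in each of two replicates, scored against plate mean and spread of sample wells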;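 note: positive z means more ATP and so rescue of galactose-driven cybrid death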). Conditions: complex I mutant cybrid cells, 72 h, stronger effect = higher value.
In assay [10] the target is NAD(+) hydrolase SARM1 (Homo sapiens) (UniProt Q6SZW1). As to the kind of experiment: blocking NAD cleavage by SARM1 SAM-TIR – cell lysate, NAD-Glo luminescence (AID 1508614;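 active = compound whose remaining NAD level is above about 45 nM, limit read from the data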;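 note: higher remaining NAD means stronger inhibition of SARM1 NADase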). Conditions: SAM-TIR HEK293T lysate NADase, at 1 µM, stronger effect = higher value.
In assay [11] the target is Mitogen-activated protein kinase 7 (Homo sapiens) (UniProt Q13164). As to the kind of experiment: Gal4-ERK5 driven luciferase induction – cell-based, HTS, primary screen (AID 1508626;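 active = luciferase signal above three times the same-plate solvent-only control wells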;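 note: luciferase driven by Gal4-ERK5 fusion binding five Gal4 sites before minimal TATA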). The note with it: HeLa Gal4-ERK5 transactivation, 18 h, at 5 µM, stronger effect = higher value.
The nature of assay [12]: P. berghei load reduction in hepatocytes – cell-based, HepG2, luciferase luminescence, HepG2 viability, primary screen (AID 624349; in the data active = parasite load remaining mostly below about 12%, no sharp cut-off; inactive = mostly above about 10%;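 note: 100% = mean of DMSO negative control wells on the same plate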). The note with it: P. berghei liver stage in HepG2, luciferase luminescence, concentration not given here; parasite load remaining: stronger effect = lower value; viability: measured here: HepG2 viability without parasites.
The nature of assay [13]: liver-stage malaria parasite load reduction – cell-based, known kinase inhibitor set, luminescence, hepatoma host viability (AID 624392; call rule not given here;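 note: infected cells incubated roughly two days before readout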). Conditions: Plasmodium liver stage in hepatoma cells, luciferase luminescence, concentration not given here; liver cell % of control: measured here: host liver cell viability; parasite % of control: stronger effect = lower value.
A short description of assay [14]: blockers of cellular phospholipid synthesis – cell-based, LOPAC library, screen 4, primary screen (AID 1347384; call rule not given here). Conditions: animal cells, phospholipid biosynthesis inhibition screen; at 10 µM.
[15] abbreviates: measured here: combination with BGB IC40, at 0.05 µM.
[16] abbreviates: measured here: combination with cisplatin, at 0.5 µM.
Setting [17] is: measured here: combination with cisplatin, at 5 µM.
[18] abbreviates: measured here: combination with BGB at IC20, at 0.5 µM.
Setting [19] is: measured here: combination with cisplatin at IC20, at 0.5 µM.
[20] abbreviates: measured here: combo with BGB at IC20, at 0.5 µM.
The mark [21] stands for this setting: measured here: combo with cisplatin at IC20, at 0.5 µM.
The mark [22] stands for this setting: measured here: inhibition with BGB combination, at 0.05 µM.
Setting [23] is: measured here: inhibition with cisplatin combination, at 0.05 µM.
Setting [24] is: BGB combination, concentration series, at 5 µM.
Setting [25] is: cisplatin combination, concentration series, at 5 µM.
Setting [26] is: measured here: combo with BGB IC20.
Where [27] appears, read: measured here: combo with cisplatin IC20.

Sequence of Mitogen-activated protein kinase 7 (Homo sapiens) (Q13164 whole entry, looked up, the tested form may be a part): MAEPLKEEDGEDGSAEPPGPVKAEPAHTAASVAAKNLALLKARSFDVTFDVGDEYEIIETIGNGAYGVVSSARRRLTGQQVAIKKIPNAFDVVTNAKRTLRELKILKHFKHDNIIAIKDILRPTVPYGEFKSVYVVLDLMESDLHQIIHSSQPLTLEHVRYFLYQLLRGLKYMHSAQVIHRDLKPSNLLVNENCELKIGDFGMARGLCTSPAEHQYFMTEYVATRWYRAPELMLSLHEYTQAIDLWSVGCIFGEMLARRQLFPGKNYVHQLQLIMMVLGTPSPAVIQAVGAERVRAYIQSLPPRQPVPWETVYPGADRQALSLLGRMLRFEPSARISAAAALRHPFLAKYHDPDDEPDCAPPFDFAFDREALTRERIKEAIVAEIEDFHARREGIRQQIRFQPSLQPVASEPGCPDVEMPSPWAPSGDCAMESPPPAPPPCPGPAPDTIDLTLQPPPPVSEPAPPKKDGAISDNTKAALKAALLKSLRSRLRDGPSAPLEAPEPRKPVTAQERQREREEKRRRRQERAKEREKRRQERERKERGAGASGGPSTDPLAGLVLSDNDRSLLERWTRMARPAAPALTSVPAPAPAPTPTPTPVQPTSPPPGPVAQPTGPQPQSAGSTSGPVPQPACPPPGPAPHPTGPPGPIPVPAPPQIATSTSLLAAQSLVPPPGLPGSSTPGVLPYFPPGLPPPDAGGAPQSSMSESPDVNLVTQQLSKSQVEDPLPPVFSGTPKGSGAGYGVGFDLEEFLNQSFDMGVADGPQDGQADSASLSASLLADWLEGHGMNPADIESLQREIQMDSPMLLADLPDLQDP
Sequence of NAD(+) hydrolase SARM1 (Homo sapiens) (Q6SZW1 whole entry, looked up, the tested form may be a part): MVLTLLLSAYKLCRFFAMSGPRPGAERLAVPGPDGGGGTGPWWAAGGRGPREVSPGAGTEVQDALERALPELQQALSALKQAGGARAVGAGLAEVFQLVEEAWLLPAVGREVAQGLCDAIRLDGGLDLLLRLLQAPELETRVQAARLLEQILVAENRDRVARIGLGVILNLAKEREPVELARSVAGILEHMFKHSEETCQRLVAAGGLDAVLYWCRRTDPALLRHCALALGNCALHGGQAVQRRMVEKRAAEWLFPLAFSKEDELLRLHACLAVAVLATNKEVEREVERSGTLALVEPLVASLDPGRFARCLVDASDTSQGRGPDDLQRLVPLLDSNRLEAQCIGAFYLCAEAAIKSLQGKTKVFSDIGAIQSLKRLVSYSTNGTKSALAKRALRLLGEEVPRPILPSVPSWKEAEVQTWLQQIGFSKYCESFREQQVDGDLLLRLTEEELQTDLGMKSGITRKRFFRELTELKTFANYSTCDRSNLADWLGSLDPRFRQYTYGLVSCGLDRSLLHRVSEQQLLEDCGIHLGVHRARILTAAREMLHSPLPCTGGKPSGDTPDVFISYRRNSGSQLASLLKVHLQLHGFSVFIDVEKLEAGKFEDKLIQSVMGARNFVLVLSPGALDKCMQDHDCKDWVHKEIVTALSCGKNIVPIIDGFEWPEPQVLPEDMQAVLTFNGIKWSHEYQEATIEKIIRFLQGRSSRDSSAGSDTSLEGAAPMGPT

For `C/C=C1\C2C=C(C)CC1(N)c1ccc(=O)[nH]c1C2` (stereo not drawn), in assay [1], the fold fluorescence is 4.5 [at 206.3 µM] (inactive).
As usually defined, the inhibition is the relative decrease from the control value, in per cent. Take `O=C(O)CO.[NH2-].[NH2-].[Pt+2]`: the inhibition in [2] (at 0.5 µM) was -13.7% (inactive); in assay [2] (setting [15]), -19.6%; in [2] (setting [16]) it was -19.7%; in [2] (setting [17]), -34.1%; in assay [3] (at 0.5 µM), -21.5% (inactive); in assay [3] (setting [18]), -45.1%. Further, the inhibition in [3] (setting [19]) is 11.3%; in assay [4] (at 0.5 µM) it was -6.84% (inactive); in assay [4] (setting [20]) it was -6.51%; in assay [4] (setting [21]), -6.47%; in [5] (at 0.5 µM) it was 4.06% (inactive); in [5] (setting [22]) it was -8.1%. Moreover, the inhibition in assay [5] (setting [23]) is -3.04%; in [6] (at 0.5 µM), -20.3% (inactive); in assay [6] (setting [16]) it was -13.9%; in assay [6] (setting [17]) it was -30.3%; in [7] (setting [24]) it was -0.864%; in [7] (at 0.5 µM), -1.6% (inactive). For the same molecule, the inhibition was 15.4% in assay [7] (setting [25]), 13.7% (inactive) in [8], 19.5% in assay [8] (setting [26]) and 18.5% in assay [8] (setting [27]).
With `CC(C)OC(=O)[C@H](C)N[P@](=O)(OC[C@H]1O[C@@H](n2ccc(=O)[nH]c2=O)[C@](C)(F)[C@@H]1O)Oc1ccccc1`, the inhibition in [2] (at 0.5 µM) is -18.8% (inactive); in assay [2] (setting [15]), -16%; in [2] (setting [16]), -13.4%; in [2] (setting [17]) it was -6.21%; in [3] (at 0.5 µM), -13.4% (inactive); in assay [3] (setting [18]) it was 11.7%. Moreover, the inhibition in assay [3] (setting [19]) is -20.8%; in assay [4] (at 0.5 µM), -3.62% (inactive); in assay [4] (setting [20]), -1.34%; in [4] (setting [21]), -5.16%; in [5] (at 0.5 µM) it was 0.46% (inactive); in assay [5] (setting [22]), -14.4%. Also, the inhibition in assay [5] (setting [23]) was -6.56%; in assay [6] (at 0.5 µM) it was -20% (inactive); in assay [6] (setting [16]), -25%; in assay [6] (setting [17]) it was -21.1%; in assay [7] (setting [24]), 0.431%; in [7] (at 0.5 µM), -0.57% (inactive). Moreover, the inhibition in [7] (setting [25]) is 20%; in assay [8], 4.95% (inactive); in assay [8] (setting [26]) it was 12%; in [8] (setting [27]), 8.21%.
As for `CC(O)C1C(=O)N2C(C(=O)O)=C(SC3CNC(C(=O)N(C)C)C3)C(C)C12` (stereo not drawn), the z-score in assay [9] is 0.545 (inactive).
Take `CCCCCCCCCCCCCCCC(=O)OC[C@@H](NC(=O)C(Cl)Cl)[C@H](O)c1ccc([N+](=O)[O-])cc1`: in [10], the remaining NAD was 10 nM (inactive). In addition, the luciferase signal in assay [11] was 64 AU (inactive).
As usually defined, the viability is a read-out of living cells in per cent, often relative to untreated cells. As for `C[N+]1(C)[C@@H]2CC(OC(=O)C(O)(c3cccs3)c3cccs3)C[C@H]1[C@@H]1O[C@@H]12` (stereo partly drawn), in assay [12], the parasite load remaining is 18% (inactive) and the viability is 66.5%. Further, the z-score in [9] is 0.685 (inactive).
`COc1cc(Oc2ccnc3cc(OC)c(OC)cc23)ccc1NC(=O)NC(C)c1nccs1` (stereo not drawn): in [13], the liver cell % of control was 91.8% and 94.8% and 112%; the parasite % of control is 110% (inactive) and 137% (inactive) and 49.5% (inactive).
`Cc1cnc(CNC(=O)c2c(=O)c3ccc(N4CCCN(C)CC4)nc3n3c2sc2ccccc23)cn1`: the inhibition in [2] (at 0.5 µM) is 6.38% (inactive) and -24.6% (inactive); in [2] (setting [15]) it was -8.97% and -9.02%; in assay [2] (setting [16]), 91.9% and 6.04%; in [2] (setting [17]) it was 104% and 102%; in assay [3] (at 0.5 µM) it was 31.8% (inactive) and -46.4% (inactive); in assay [3] (setting [18]), 40.6% and -32.3%. In addition, the inhibition in assay [3] (setting [19]) was 37% and -70.3%; in assay [4] (at 0.5 µM) it was 51.2% (inactive) and 21.9% (inactive); in assay [4] (setting [20]), 53.1% and 31.3%; in [4] (setting [21]), 36.7% and 11.5%; in assay [5] (at 0.5 µM) it was 39.7% (inactive) and 9.86% (inactive); in assay [5] (setting [22]), -5.3% and -40%. Also, the inhibition is -10.5% and -7.68% in [5] (setting [23]); -14.9% (inactive) and -31.5% (inactive) in assay [6] (at 0.5 µM); -16.1% and -30.8% in assay [6] (setting [16]); 108% and -28.8% in assay [6] (setting [17]); 117% and 38.3% in assay [7] (setting [24]); 44.8% (inactive) and 2% (inactive) in assay [7] (at 0.5 µM). In addition, the inhibition in [7] (setting [25]) was 122% and 71.6%; in [8] it was 45.8% (inactive) and 19.7% (inactive); in assay [8] (setting [26]) it was 41.5% and 16.4%; in assay [8] (setting [27]) it was 31.2% and 2.96%.
As to `Cn1cc(-c2ccc3nnc(C(F)(F)c4ccc5ncccc5c4)n3n2)cn1`, in [13], the liver cell % of control was 86.8% and 81.6% and 92.2%; the parasite % of control is 347% (inactive) and 352% (inactive) and 281% (inactive).
As to `COc1ccc(Cc2nccc3cc(OC)c(OC)cc23)cc1OC`, the molecule was called inactive in [14].
